Test results taken from PubChem BioAssay AID1159580 (chemical genetic matrix, 2015).
The whole screen tested about 5,500 compounds, of which about 2,000 (36%) were called active. Inconclusive results (about 18%) are left out. Cut-off read from the data, not from the text of the source: active = normalized growth mostly below about 0.91 (no sharp cut-off); inconclusive = no clear call, values can overlap the other calls; inactive = mostly above about 0.92. The list shows a part of the results.

Test: chemical genetic growth profiling, strain panel (AID 1159580);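 note: tested at 20 µM; growth read once vehicle control cultures reached saturation at 30 °C; 1 = growth at the plate median or of vehicle wells; lower values mean less growth of the strain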
Settings: growth OD

Measured: normalized growth

CCOc1cccc(C(=O)c2ccc(O)c(O)c2O)c1
inactive: S. cerevisiae deletion strains, locus YKL009W, strain mrt4, hits give low values 0.914 | S. cerevisiae deletion strains, locus YKL068W, hits give low values 0.972 | S. cerevisiae deletion strains, locus YKL085W, strain MDH1 (second series), hits give low values 0.955 | S. cerevisiae deletion strains, locus YKL085W, strain MDH1, hits give low values 0.955 | S. cerevisiae deletion strains, locus YKL160W, strain elf1, hits give low values 0.93 | S. cerevisiae deletion strains, locus YKR026C, strain gcn3, hits give low values 0.956 | S. cerevisiae deletion strains, locus YKR091W, strain srl3, hits give low values 0.966 | S. cerevisiae deletion strains, locus YLL001W, strain dnm1, hits give low values 0.945 | S. cerevisiae deletion strains, locus YLL026W, hits give low values 0.936 | S. cerevisiae deletion strains, locus YLL041C, strain sdh2, hits give low values 0.939 | S. cerevisiae deletion strains, locus YLR102C, strain apc9, hits give low values 0.996 | S. cerevisiae deletion strains, locus YLR113W, strain HOG1, hits give low values 1.05 | S. cerevisiae deletion strains, locus YLR370C, strain arc18, hits give low values 0.939 | S. cerevisiae deletion strains, locus YLR384C, strain iki3, hits give low values 0.938 | S. cerevisiae deletion strains, locus YML032C, strain rad52, hits give low values 0.942 | S. cerevisiae deletion strains, locus YML124C, strain tub3, hits give low values 0.948 | S. cerevisiae deletion strains, locus YMR078C, strain ctf18, hits give low values 0.966 | S. cerevisiae deletion strains, locus YMR125W, strain sto1, hits give low values 0.976 | S. cerevisiae deletion strains, locus YMR129W, hits give low values 0.95 | S. cerevisiae deletion strains, locus YMR307W, strain GAS1, hits give low values 0.698 | S. cerevisiae deletion strains, locus YNL183C, strain NPR1, hits give low values 0.98 | S. cerevisiae deletion strains, locus YNL248C, strain rpa49, hits give low values 0.95 | S. cerevisiae deletion strains, locus YNL250W, strain rad50, hits give low values 0.937 | S. cerevisiae deletion strains, locus YNL298W, strain CLA4, hits give low values 0.931 | S. cerevisiae deletion strains, locus YNL307C, strain MCK1, hits give low values 0.907 | S. cerevisiae deletion strains, locus YNL322C, strain KRE1 (second series), hits give low values 0.965 | S. cerevisiae deletion strains, locus YNR049C, strain mso1, hits give low values 0.961 | S. cerevisiae deletion strains, locus YOL012C, strain htz1 0.288 | S. cerevisiae deletion strains, locus YOR080W, strain dia2, hits give low values 0.961 | S. cerevisiae deletion strains, locus YOR083W, strain WHI5, hits give low values 0.894 | S. cerevisiae deletion strains, locus YOR136W, strain idh2, hits give low values 0.93 | S. cerevisiae deletion strains, locus YOR231W, strain MKK1, hits give low values 1 | S. cerevisiae deletion strains, locus YOR316C, strain cot1, hits give low values 0.962 | S. cerevisiae deletion strains, locus YPL078C, strain atp4, hits give low values 0.931 | S. cerevisiae deletion strains, locus YPL240C, strain hsp82, hits give low values 0.954 | S. cerevisiae deletion strains, locus YPL256C, strain CLN2, hits give low values 1.07 | S. cerevisiae deletion strains, locus YPR119W, strain clb2, hits give low values 0.982 | S. cerevisiae deletion strains, locus YPR141C, strain kar3, hits give low values 0.963 | S. cerevisiae deletion strains, locus YPR163C, strain tif3, hits give low values 0.936
active: S. cerevisiae deletion strains, locus YKR001C, strain vps1, hits give low values 0.811 | S. cerevisiae deletion strains, locus YLR027C, strain aat2, hits give low values 0.905 | S. cerevisiae deletion strains, locus YLR039C, strain RIC1, hits give low values 0.521 | S. cerevisiae deletion strains, locus YLR058C, strain SHM2, hits give low values 0.524 | S. cerevisiae deletion strains, locus YLR221C, strain rsa3, hits give low values 0.87 | S. cerevisiae deletion strains, locus YLR258W, strain gsy2, hits give low values 0.899 | S. cerevisiae deletion strains, locus YLR262C, strain YPT6 (second series), hits give low values 0.627 | S. cerevisiae deletion strains, locus YLR268W, strain sec22, hits give low values 0.72 | S. cerevisiae deletion strains, locus YLR320W, strain mms22, hits give low values 0.806 | S. cerevisiae deletion strains, locus YLR330W, strain CHS5, hits give low values 0.804 | S. cerevisiae deletion strains, locus YLR342W, strain FKS1 (second series), hits give low values 0.633 | S. cerevisiae deletion strains, locus YLR342W, strain FKS1, hits give low values 0.903 | S. cerevisiae deletion strains, locus YLR357W, strain rsc2, hits give low values 0.706 | S. cerevisiae deletion strains, locus YLR371W, strain rom2, hits give low values 0.737 | S. cerevisiae deletion strains, locus YLR418C, strain cdc73, hits give low values 0.563 | S. cerevisiae deletion strains, locus YML016C, strain PPZ1, hits give low values 0.71 | S. cerevisiae deletion strains, locus YML120C, strain ndi1, hits give low values 0.765 | S. cerevisiae deletion strains, locus YMR058W, strain fet3, hits give low values 0.283 | S. cerevisiae deletion strains, locus YMR205C, strain PFK2, hits give low values 0.74 | S. cerevisiae deletion strains, locus YMR223W, strain ubp8, hits give low values 0.844 | S. cerevisiae deletion strains, locus YMR231W, strain pep5, hits give low values 0.826 | S. cerevisiae deletion strains, locus YMR263W, strain SAP30, hits give low values 0.854 | S. cerevisiae deletion strains, locus YNL067W, strain RPL9B, hits give low values 0.841 | S. cerevisiae deletion strains, locus YNL071W, strain lat1, hits give low values 0.889 | S. cerevisiae deletion strains, locus YNL153C, strain GIM3, hits give low values 0.747 | S. cerevisiae deletion strains, locus YNL209W, strain ssb2, hits give low values 0.752 | S. cerevisiae deletion strains, locus YNL233W, strain BNI4, hits give low values 0.781 | S. cerevisiae deletion strains, locus YNL271C, strain bni1, hits give low values 0.886 | S. cerevisiae deletion strains, locus YNR052C, strain pop2, hits give low values 0.739 | S. cerevisiae deletion strains, locus YOL006C, strain TOP1, hits give low values 0.398 | S. cerevisiae deletion strains, locus YOL147C, strain pex11, hits give low values 0.823 | S. cerevisiae deletion strains, locus YOR001W, strain rrp6, hits give low values 0.87 | S. cerevisiae deletion strains, locus YOR061W, strain CKA2, hits give low values 0.788 | S. cerevisiae deletion strains, locus YOR069W, strain VPS5, hits give low values 0.808 | S. cerevisiae deletion strains, locus YOR070C, strain gyp1, hits give low values 0.925 | S. cerevisiae deletion strains, locus YOR106W, strain vam3, hits give low values 0.639 | S. cerevisiae deletion strains, locus YOR144C, strain elg1, hits give low values 0.816 | S. cerevisiae deletion strains, locus YOR184W, strain ser1, hits give low values 0.812 | S. cerevisiae deletion strains, locus YOR265W, strain rbl2, hits give low values 0.923 | S. cerevisiae deletion strains, locus YOR270C, strain vph1, hits give low values 0.637 | S. cerevisiae deletion strains, locus YOR290C, strain snf2, hits give low values 0.64 | S. cerevisiae deletion strains, locus YPL051W, strain arl3, hits give low values 0.767 | S. cerevisiae deletion strains, locus YPL106C, strain sse1, hits give low values 0.823 | S. cerevisiae deletion strains, locus YPL241C, strain CIN2, hits give low values 0.926 | S. cerevisiae deletion strains, locus YPR167C, strain met16, hits give low values 0.84 | S. cerevisiae deletion strains, strain wtn01, hits give low values 0.799 | S. cerevisiae strains, strain wild type, hits give low values 0.635
